Test results taken from PubChem BioAssay (NCI).
This is part of a sample that, as a whole, favours compounds with a hit. Of some 83,000 tested, about 20% had one in any assay.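 Negative percent growth values reflect cell death: -40 means 40% of the cells present at the start died, and -100 means all died.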 Values without a mark were called inactive. Active and inactive are the calls of the source. The calls were made as follows: active = growth percent below 10; inactive = the rest.

Tested on: NCI-H460 lung
Experiment: NCI-60 one-dose screen, 48 h (100 = growth as untreated, 0 = no growth, -100 = all killed)
Settings: 10 µM unless noted

SMILES | growth
Nc1nc(NC(=O)Nc2ccc(C(=O)O)cc2)nn1-c1ccc(S(N)(=O)=O)cc1 | 95.6%
O=C(CCCCCCN1CC(=O)N2[C@H](c3ccc(Cl)cc3)c3[nH]c4ccccc4c3C[C@@H]2C1=O)NO | 54.2%
CC(=O)OC[C@]12CC[C@@H]([C@@H](C)c3nnc(-c4ccncc4)o3)[C@@H]1[C@H]1CC[C@@H]3[C@@]4(C)CC[C@H](OC(C)=O)C(C)(C)[C@@H]4CC[C@@]3(C)[C@]1(C)CC2 | 58.6%
Cc1ccc(C(=O)Nc2cccc(C#Cc3cccc4[nH]nc(N)c34)c2)cc1C(F)(F)F | 75.6%
CCCCNC(=O)Oc1ccc(/C(=C(/C)Cc2ccc(OC)cc2)c2ccc(OCCN3CCCCCC3)cc2)cc1 | 53.8%
Cc1ccc2nc(/C(C#N)=C(/CCCO)NC(Cc3ccccc3)C(=O)OCc3ccccc3)[nH]c(=O)c2c1 (centres undefined) | 110%
O=C1/C(=C2\SC(=S)N(C3CC3)C2=O)SC(=S)N1C1CC1 | 103%
CC1=CC(c2ccco2)=C2C(N)=NNC2N1 (centres undefined) | 100%
Nc1nc2c(c3ncccc13)C(c1cccc(Cl)c1)Cc1ncccc1-2 (centres undefined) | 6.87% (active)
O=C(O)c1ccc(-c2ccc(/C=N/Nc3nc(Nc4ccccc4)nc(N4CCCCC4)n3)o2)cc1 | 52.8%
COC(=O)c1c2c(c(C)[n+]([O-])c1C)C(=O)C(NCc1cccc(Cl)c1)=CC2=O | 10.1%
Fc1ccc(Cn2cc(CSc3nc4ccccc4o3)nn2)cc1 | 110%
CC1CCN(C(=O)CCCl)c2ccccc21 (centres undefined) | 101%
CC1CCN(C(=S)SCC(=O)NC(=O)c2ccccc2)CC1 | 110%
CCOc1ccc(-n2nc(C(=O)NCc3ccccc3OC)nc2-c2cc(OC)c(OC)c(OC)c2)cc1 | 30.5%
COc1ccc(C(=O)N2c3ccccc3Sc3ccccc32)c(C(F)(F)F)c1 | 9.51% (active)
O=C(N=Nc1c(O)[nH]c2ccccc12)Nc1ccc(F)cc1 | 108%
O=C(O)c1cn(C2CC2)c2cc(N3CCN(C(=O)Nc4nc(-c5ccc(Br)cc5)cs4)CC3)c(F)cc2c1=O | 10.4%
CCN1C(=O)N(CC)C2C1NN=c1s/c(=C\c3ccc(C(F)(F)F)cc3)c(=O)n12 (centres undefined) | 2.84% (active)
Cc1ccc(C(=O)c2ccc(CC(=O)N=Nc3c(O)[nH]c4ccc(Br)cc34)n2C)cc1 | 104%
Cc1ccc(Cl)cc1NC(=O)c1sc2nc3c(cc2c1N)C(=O)CCC3 | 28.1%
Clc1ccc(-c2cc(-c3ccccc3)nc(NCCNc3ccnc4cc(Cl)ccc34)n2)cc1 | -51.6% (active)
N#C/C(=C\c1cn(Cc2ccccc2)c2ccccc12)C(=O)Nc1ncc(Cc2ccccc2Cl)s1 | -44.2% (active)
CC/C=C\C[C@H](O)C/C=C1/C(=O)C=C[C@@H]1C/C=C\CCCC(=O)O | 64.8%
C#Cc1cccc(Nc2nc(C)nc3cc(NC(=O)CCl)ccc23)c1 | -64.1% (active)

Tested on: HOP-92 NSCLC
Experiment: as above
Settings: 10 µM unless noted

SMILES | growth
CCOC(=O)c1ccccc1-c1c2ccc(=[N+](C)C)cc-2oc2cc(N(C)C)ccc12 | -19.3% (active)
O=C(Nc1ncc(Cc2cc(C(F)(F)F)ccc2Cl)s1)c1cccs1 | 47.1%
Clc1ccccc1-c1cnn2cc(-c3ccccc3)cnc12 | 82.9%
NC1(CO)COC(c2ccccc2)OC1 (centres undefined) | 96.7%
COc1cc(OC)cc(-c2ccc(-c3ccc(C(=N)N)o3)o2)c1 | 69.2%
CN1CCN(Cc2ccc(NC(=O)c3cncc(C#Cc4cnc5ccc(Cl)nn45)c3)cc2C(F)(F)F)CC1 | -16.3% (active)
NS(=O)(=O)c1ccc(NC(=O)/C(=C\c2ccc(Cl)cc2Cl)NC(=O)c2ccccc2)cc1 | 87%
C/C=C(/C)n1cnc2c(Nc3ccccn3)nc(Cl)nc21 | 99.9%
CS(=O)(=O)Nc1cc(-c2ccc3ncc(C#N)c(Nc4ccc(F)c(Cl)c4)c3c2)cnc1Cl | -1.46% (active)
CNC(=O)c1cc(Oc2cccc3nc(NC(=O)Nc4cc(C(F)(F)F)ccc4Cl)ccc23)ccn1 | 115%
CN1CCN(Cc2ccc(NC(=O)c3cncc(C#Cc4cnc(N)c5ccc(F)cc45)c3)cc2C(F)(F)F)CC1 | -6.92% (active)
CCN1CCN(CC(=O)Nc2nc3ccc(NCc4ccc(F)cc4)cc3s2)CC1 | 61.3%
COc1ccc(NC(=O)Nc2ccc(OCCCCCC(=O)NO)cc2)cc1 | 94%
CNC1=CC(=O)c2c(C(=O)OC)c(C)[n+]([O-])c(C)c2C1=O | 106%
Nc1nc(NC(=O)Nc2ccc(C(=O)O)cc2)nn1-c1ccc(S(N)(=O)=O)cc1 | 78.3%
O=C(CCCCCCN1CC(=O)N2[C@H](c3ccc(Cl)cc3)c3[nH]c4ccccc4c3C[C@@H]2C1=O)NO | 44.4%
CC(=O)OC[C@]12CC[C@@H]([C@@H](C)c3nnc(-c4ccncc4)o3)[C@@H]1[C@H]1CC[C@@H]3[C@@]4(C)CC[C@H](OC(C)=O)C(C)(C)[C@@H]4CC[C@@]3(C)[C@]1(C)CC2 | 66.1%
Cc1ccc(C(=O)Nc2cccc(C#Cc3cccc4[nH]nc(N)c34)c2)cc1C(F)(F)F | 63.8%
CCCCNC(=O)Oc1ccc(/C(=C(/C)Cc2ccc(OC)cc2)c2ccc(OCCN3CCCCCC3)cc2)cc1 | 53.3%
Cc1ccc2nc(/C(C#N)=C(/CCCO)NC(Cc3ccccc3)C(=O)OCc3ccccc3)[nH]c(=O)c2c1 (centres undefined) | 108%

SMILES | growth
O=C1/C(=C2\SC(=S)N(C3CC3)C2=O)SC(=S)N1C1CC1 | 98.9%
CC1=CC(c2ccco2)=C2C(N)=NNC2N1 (centres undefined) | 77.8%
Nc1nc2c(c3ncccc13)C(c1cccc(Cl)c1)Cc1ncccc1-2 (centres undefined) | 38.6%
O=C(O)c1ccc(-c2ccc(/C=N/Nc3nc(Nc4ccccc4)nc(N4CCCCC4)n3)o2)cc1 | 35.1%
COC(=O)c1c2c(c(C)[n+]([O-])c1C)C(=O)C(NCc1cccc(Cl)c1)=CC2=O | 38%
Fc1ccc(Cn2cc(CSc3nc4ccccc4o3)nn2)cc1 | 113%
CC1CCN(C(=O)CCCl)c2ccccc21 (centres undefined) | 115%
CC1CCN(C(=S)SCC(=O)NC(=O)c2ccccc2)CC1 | 107%
CCOc1ccc(-n2nc(C(=O)NCc3ccccc3OC)nc2-c2cc(OC)c(OC)c(OC)c2)cc1 | 29%
COc1ccc(C(=O)N2c3ccccc3Sc3ccccc32)c(C(F)(F)F)c1 | 15%
O=C(N=Nc1c(O)[nH]c2ccccc12)Nc1ccc(F)cc1 | 94%
O=C(O)c1cn(C2CC2)c2cc(N3CCN(C(=O)Nc4nc(-c5ccc(Br)cc5)cs4)CC3)c(F)cc2c1=O | -8.59% (active)
CCN1C(=O)N(CC)C2C1NN=c1s/c(=C\c3ccc(C(F)(F)F)cc3)c(=O)n12 (centres undefined) | 34.8%
Cc1ccc(C(=O)c2ccc(CC(=O)N=Nc3c(O)[nH]c4ccc(Br)cc34)n2C)cc1 | 106%
Cc1ccc(Cl)cc1NC(=O)c1sc2nc3c(cc2c1N)C(=O)CCC3 | 56.9%
Clc1ccc(-c2cc(-c3ccccc3)nc(NCCNc3ccnc4cc(Cl)ccc34)n2)cc1 | 31.8%
N#C/C(=C\c1cn(Cc2ccccc2)c2ccccc12)C(=O)Nc1ncc(Cc2ccccc2Cl)s1 | -6.07% (active)
CC/C=C\C[C@H](O)C/C=C1/C(=O)C=C[C@@H]1C/C=C\CCCC(=O)O | 75.2%
C#Cc1cccc(Nc2nc(C)nc3cc(NC(=O)CCl)ccc23)c1 | -82% (active)
